In PubChem BioAssay:
Activity calls are given as the source filed them. Unless noted, how the calls were made is not given here.

Assays:
[1] = compound effects on lung adenocarcinoma cell viability – A549, calcein-AM fluorescence, 48 h, basal, profiling panel (AID 1162); conditions: higher = more signal; further: test concentration not given here
[2] = compound effects on differentiated 3T3-L1 adipocyte viability – cell-based, 3T3-L1 adipocytes, calcein-AM fluorescence, 48 h, basal, profiling panel (AID 1163); conditions: 3T3-L1 adipocytes viability, higher = more signal; further: test concentration not given here
[3] = compound effects on hepatocellular carcinoma cell viability – HepG2, calcein-AM fluorescence, 48 h, basal, profiling panel (AID 1164); conditions: higher = more signal; further: test concentration not given here
[4] = compound effects on multiple myeloma cell viability – MM1S, calcein-AM fluorescence, 48 h, basal, profiling panel (AID 1165); conditions: higher = more signal; further: test concentration not given here
[5] = calcein-AM signal in unstimulated myeloma cells – cell-based, calcein-AM fluorescence, 48 h, PK04 Diversity Set, profiling panel (AID 1166); conditions: RPMI8226 myeloma viability, higher = more signal;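 further: cells grown under basal conditions without added stimulus; test concentration not given here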
[6] = JC-1 mitochondrial signal, unstimulated HepG2 cells – cell-based, JC-1 fluorescence, 24 h, 100 nL compound, profiling panel (AID 1167); conditions: HepG2 mitochondrial potential, higher = more signal; further: test concentration not given here
[7] = JC-1 mitochondrial signal, unstimulated adipocytes – cell-based, JC-1 fluorescence, 3T3-L1 adipocytes, 24 h, 100 nL compound, profiling panel (AID 1168); conditions: JC-1 mitochondrial fluorescence, higher = more signal, called active from +8 up or from −8 down; further: test concentration not given here
[8] = JC-1 mitochondrial signal, unstimulated myeloma cells – cell-based, JC-1 fluorescence, RPMI8226, 24 h, 100 nL compound, profiling panel (AID 1169); conditions: JC-1 mitochondrial potential fluorescence, higher = more signal; further: test concentration not given here
[9] = JC-1 mitochondrial signal, unstimulated MM1S myeloma – cell-based, JC-1 fluorescence, 24 h, 100 nL compound, profiling panel (AID 1170); conditions: MM1S mitochondrial potential, higher = more signal; further: test concentration not given here
[10] = resazurin metabolic signal in A549 cells – cell-based, resazurin fluorescence, 24 h, PK04 Diversity Set, profiling panel (AID 1171); conditions: A549 viability, higher = more signal, called active from +8 up or from −8 down; further: test concentration not given here
[11] = resazurin metabolic signal in HepG2 cells – cell-based, resazurin fluorescence, 24 h, PK04 Diversity Set, profiling panel (AID 1172); conditions: HepG2 viability, higher = more signal; further: test concentration not given here
[12] = budding yeast growth changes without added modifier – OD600, strain BY4716, 24 h, basal condition, primary screen (AID 1173); conditions: S. cerevisiae BY4716 growth, OD600, 24 h; higher = more signal, called active from +8 up or from −8 down
[13] = viability profiling in MM1S myeloma cells – cell-based, resazurin fluorescence, basal, 24 h, PK04 Diversity Set, profiling panel (AID 1174); conditions: higher = more signal, called active from +8 up or from −8 down; further: test concentration not given here
[14] = target: Dihydroorotate dehydrogenase (quinone), mitochondrial (Plasmodium falciparum (isolate 3D7)) (UniProt Q08210); experiment: inhibition of P. falciparum DHODH – biochemical, C-terminal His tag, absorbance 600 nm, primary screen (AID 1175); conditions: PfDHODH enzyme, DCIP absorbance 600 nm; higher = more signal, called active from +8 up or from −8 down;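 further: recombinant parasite enzyme with a five histidine tag at its C terminus; test concentration not given here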
[15] = inhibition of PAO1 biofilm formation – strain PAO1, LB-PBS medium, absorbance 600 nm, primary screen (AID 1176); further: test concentration not given here; conditions: P. aeruginosa PAO1 growth/biofilm, A600, 12 h; higher = more signal
[16] = growth modulation of vineyard yeast isolate – strain RM11-1a, OD600, basal, 24 h, primary screen (AID 1177);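 further: cultures grown under basal conditions with no added stressor; test concentration not given here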; conditions: S. cerevisiae RM11-1a growth, OD600, 24 h; higher = more signal, called active from +8 up or from −8 down
[17] = growth of efflux-deficient E. coli DRC39 – strain DRC39, OD650, 24 h, E. coli filamentation inducers, primary screen (AID 1178);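 further: growth measured as culture turbidity by optical density at 650 nm; test concentration not given here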; conditions: E. coli DRC39 acrAB, higher = more signal, called active from +8 up or from −8 down
[18] = growth of efflux-deficient E. coli DRC39 – strain DRC39, OD650, 48 h, E. coli filamentation inducers, primary screen (AID 1179);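 further: screen aims at cell division blockers that make cells filament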; conditions: E. coli DRC39 delta-acrAB growth, higher = more signal, called active from +8 up or from −8 down
[19] = viability profiling in RPMI8226 myeloma cells – cell-based, resazurin fluorescence, basal, 24 h, PK04 Diversity Set, profiling panel (AID 1180); conditions: higher = more signal;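 further: RPMI8826 multiple myeloma cell line at 5000 cells per well; test concentration not given here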
[20] = target: E3 ubiquitin-protein ligase XIAP (Homo sapiens) (UniProt P98170); experiment: small molecules binding XIAP protein – biophysical, small-molecule microarray, fluorescence 635 nm, primary screen (AID 1181); conditions: higher = more signal;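 further: score merges 667 nm emission and signal to noise over triplicate slides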
Chain of E3 ubiquitin-protein ligase XIAP (Homo sapiens) (P98170 whole entry, looked up): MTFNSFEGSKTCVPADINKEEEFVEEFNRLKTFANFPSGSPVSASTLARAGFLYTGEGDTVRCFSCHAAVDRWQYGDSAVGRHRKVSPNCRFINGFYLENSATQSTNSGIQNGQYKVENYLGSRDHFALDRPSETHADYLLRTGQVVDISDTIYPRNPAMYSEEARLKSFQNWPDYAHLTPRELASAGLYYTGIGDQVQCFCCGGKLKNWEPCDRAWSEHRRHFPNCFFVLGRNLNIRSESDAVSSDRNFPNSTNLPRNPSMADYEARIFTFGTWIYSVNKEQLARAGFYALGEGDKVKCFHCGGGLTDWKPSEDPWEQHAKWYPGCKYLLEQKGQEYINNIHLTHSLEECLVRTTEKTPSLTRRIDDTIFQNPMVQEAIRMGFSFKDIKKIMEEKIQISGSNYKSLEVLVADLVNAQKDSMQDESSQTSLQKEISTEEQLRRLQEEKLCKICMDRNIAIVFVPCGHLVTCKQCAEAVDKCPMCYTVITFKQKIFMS

Chain of Dihydroorotate dehydrogenase (quinone), mitochondrial (Plasmodium falciparum (isolate 3D7)) (Q08210 whole entry, looked up): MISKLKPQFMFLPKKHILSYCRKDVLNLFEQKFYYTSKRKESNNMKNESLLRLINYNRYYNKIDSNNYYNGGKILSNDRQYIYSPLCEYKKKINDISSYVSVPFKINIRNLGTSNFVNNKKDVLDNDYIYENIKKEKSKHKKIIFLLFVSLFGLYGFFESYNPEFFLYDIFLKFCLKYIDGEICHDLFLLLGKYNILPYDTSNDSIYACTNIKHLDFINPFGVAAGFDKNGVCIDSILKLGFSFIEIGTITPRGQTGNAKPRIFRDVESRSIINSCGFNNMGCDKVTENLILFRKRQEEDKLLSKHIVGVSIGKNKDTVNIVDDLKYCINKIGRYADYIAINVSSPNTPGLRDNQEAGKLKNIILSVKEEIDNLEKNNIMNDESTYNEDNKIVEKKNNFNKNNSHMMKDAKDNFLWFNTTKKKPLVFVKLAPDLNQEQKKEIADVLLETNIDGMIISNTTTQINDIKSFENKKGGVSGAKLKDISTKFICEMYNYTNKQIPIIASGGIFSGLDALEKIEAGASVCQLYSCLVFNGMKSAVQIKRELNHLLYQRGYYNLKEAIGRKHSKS

Work on `COc1cccc(C[C@H]2C[C@@H](CO[Si](C(C)C)(C(C)C)C(C)C)N3C(=O)[C@@]4(C(C)=O)O[C@@]23[C@@H]2C(=O)N(C)C(=O)[C@@H]24)c1` yielded a z-score [1] of -2.05, a z-score [2] of 0.202 and a z-score [3] of -0.342. For the same compound, the z-score [4] was -1.9, the z-score [5] was -1.38 and the z-score [6] was -1.64. The z-score [7] was 1.29 (inactive), the z-score [8] was -0.846 and the z-score [9] was -0.661. The z-score [10] was 0.712 (inactive), the z-score [11] was 0.65 and the z-score [12] was 0.294 (inactive). The z-score [13] was -0.494 (inactive), the composite z-score [14] was 0.0539 (inactive) and the z-score [15] was 0.82 (inactive). For the same compound, the z-score [16] was 0.993 (inactive), the z-score [17] was -0.493 (inactive) and the z-score [18] was -0.638 (inactive). The z-score [19] was -0.334 and the composite z-score [20] was 0.0082.

Compound `C=CCN1C(=O)[C@]2(O[C@H](CCO)[C@@H]([Si](C)(C)c3ccc(OC)cc3)[C@@H]2C)c2ccccc21` has a z-score [1] of -3.94, a z-score [2] of -0.448 and a z-score [3] of -4.62. The z-score [4] was -2.7, the z-score [5] was -4.37 and the z-score [6] was -3.42. The z-score [7] was -0.0442 (inactive), the z-score [8] was -1.18 and the z-score [9] was -2.21. The z-score [10] was -1.83 (inactive), the z-score [11] was -2.84 and the z-score [12] was -5.08 (inactive). For the same compound, the z-score [13] was -1.46 (inactive), the composite z-score [14] was 0.0196 (inactive) and the z-score [15] was 0.225 (inactive). The z-score [16] was 1.55 (inactive), the z-score [17] was -0.377 (inactive) and the z-score [18] was -1.46 (inactive). For the same compound, the z-score [19] was -2.74 and the composite z-score [20] was -0.144.

With `COc1ccc(NN2C(C(O)c3ccc(OC)cc3)C=CC3C(=O)N(C4CCCCC4)C(=O)C32)cc1` (stereo not given) the z-score [1] was -0.285, the z-score [2] was -1.29 and the z-score [3] was 1.24. It also gave a z-score [4] of 0.764, a z-score [5] of -0.512 and a z-score [6] of -0.126. For the same compound, the z-score [7] was 0.0238 (inactive), the z-score [8] was 0.417 and the z-score [9] was -1.44. For the same compound, the z-score [10] was 0.965 (inactive), the z-score [11] was 1.52 and the z-score [12] was -0.365 (inactive). The z-score [13] was 0.363 (inactive), the composite z-score [14] was -0.809 (inactive) and the z-score [15] was 1.05 (inactive). For the same compound, the z-score [16] was 0.107 (inactive), the z-score [17] was -0.447 (inactive) and the z-score [18] was 0.703 (inactive). The z-score [19] was 0.346 and the composite z-score [20] was 0.229.

In the case of `C=C(COC)C(=O)CC[C@@H](OC(=O)c1cccnc1)c1cccc(OCCO)c1`, the z-score [1] is reported as -0.0547, the z-score [2] is reported as 0.627 and the z-score [3] is reported as -0.714. For the same compound, the z-score [4] was -3.31, the z-score [5] was -1.71 and the z-score [6] was 0.082. For the same compound, the z-score [7] was 0.195 (inactive), the z-score [8] was -0.26 and the z-score [9] was -1.78. The z-score [10] was 0.9 (inactive), the z-score [11] was 0.312 and the z-score [12] was 0.798 (inactive). For the same compound, the z-score [13] was -0.857 (inactive), the composite z-score [14] was -0.289 (inactive) and the z-score [15] was 0.543 (inactive). The z-score [16] was 0.544 (inactive), the z-score [17] was 1.16 (inactive) and the z-score [18] was 0.927 (inactive). For the same compound, the z-score [19] was -2.55 and the composite z-score [20] was -0.162.

`C=CC[C@]1(C(=O)NCCCOC)N=C(c2ccc(OCCCO)cc2)O[C@H]1c1ccccc1` showed a z-score [1] of 0.0753, a z-score [2] of 0.301 and a z-score [3] of -1.1. For the same compound, the z-score [4] was -0.464, the z-score [5] was 0.511 and the z-score [6] was 0.238. The z-score [7] was 0.171 (inactive), the z-score [8] was -0.446 and the z-score [9] was -0.607. The z-score [10] was 1.32 (inactive), the z-score [11] was 0.998 and the z-score [12] was -0.96 (inactive). For the same compound, the z-score [13] was 0.619 (inactive), the composite z-score [14] was -0.205 (inactive) and the z-score [15] was -0.661 (inactive). The z-score [16] was 0.0543 (inactive), the z-score [17] was 0.178 (inactive) and the z-score [18] was 0.735 (inactive). For the same compound, the z-score [19] was 1.36 and the composite z-score [20] was 0.102.

For `COCCOC(=O)N1C(=O)[C@@]2(c3ccccc31)[C@H](c1ccc(OCCO)cc1)N1[C@H](c3ccccc3)[C@H](c3ccccc3)OC(=O)[C@H]1[C@@H]2C(=O)N1CCN(c2ncccn2)CC1`, the z-score [1] was -0.158, the z-score [2] was 1.39 and the z-score [3] was -0.29. The z-score [4] was -1.12, the z-score [5] was -1.12 and the z-score [6] was 1.03. For the same compound, the z-score [7] was 0.358 (inactive), the z-score [8] was 0.1 and the z-score [9] was -1.1. For the same compound, the z-score [10] was 0.345 (inactive), the z-score [11] was 0.19 and the z-score [12] was 1.03 (inactive). For the same compound, the z-score [13] was -0.268 (inactive), the composite z-score [14] was -0.0117 (inactive) and the z-score [15] was 1.89 (inactive). For the same compound, the z-score [16] was 2.29 (inactive), the z-score [17] was -0.441 (inactive) and the z-score [18] was -0.849 (inactive). For the same compound, the z-score [19] was 0.603 and the composite z-score [20] was 0.0548.

Compound `COc1ccc(CCNC(=O)[C@@]2(C)c3ccccc3C(=O)N(Cc3cc(C(F)(F)F)cc(C(F)(F)F)c3)[C@H]2c2ccc(CO)cc2)cc1` has a z-score [1] of 0.0571, a z-score [2] of 1.28 and a z-score [3] of -0.23. For the same compound, the z-score [4] was -2.16, the z-score [5] was -3.99 and the z-score [6] was 1.11. For the same compound, the z-score [7] was -0.299 (inactive), the z-score [8] was -0.428 and the z-score [9] was 0.783. For the same compound, the z-score [10] was 0.616 (inactive), the z-score [11] was 0.0945 and the z-score [12] was 0.256 (inactive). For the same compound, the z-score [13] was 0.084 (inactive), the composite z-score [14] was -0.533 (inactive) and the z-score [15] was 0.773 (inactive). For the same compound, the z-score [16] was -0.147 (inactive), the z-score [17] was 0.482 (inactive) and the z-score [18] was 0.282 (inactive). For the same compound, the z-score [19] was 0.639 and the composite z-score [20] was 0.0512.

Work on `CCOC(=O)C1=C(C(=O)OCC)N(S(=O)(=O)CC[Si](C)(C)C)[C@H](c2ccccc2)CC1` yielded a z-score [1] of -2.6, a z-score [2] of -0.872 and a z-score [3] of -2.78. The z-score [4] was -1.02, the z-score [5] was -4.13 and the z-score [6] was 3.63. The z-score [7] was -0.0617 (inactive), the z-score [8] was -0.982 and the z-score [9] was -3.04. The z-score [10] was 0.571 (inactive), the z-score [11] was 0.95 and the z-score [12] was 1.77 (inactive). The z-score [13] was -2.4 (inactive), the composite z-score [14] was -0.493 (inactive) and the z-score [15] was 0.201 (inactive). The z-score [16] was 1.73 (inactive), the z-score [17] was -0.203 (inactive) and the z-score [18] was -0.238 (inactive). For the same compound, the z-score [19] was -4.03 and the composite z-score [20] was -0.127.
